Reference: ChEMBL document CHEMBL3988442, “University of Dundee, Small-Polar-MMV Screening Library” (2021)
For part of these data: Measured potencies and affinities stand elsewhere.

Key:
Set-up in all cases: scale not given: direction of the effect not stated beside the values
[1] = target: Protein translocase subunit SecA (Escherichia coli (strain K12)) (UniProt P10408); assay: Assay to Identify E. coli SecA ATPase Inhibitors; format: functional; settings: 30 µM
[2] = target: T1, Ubiquitin-activating enzyme e1, putative (Leishmania donovani (strain BPK282A1)) (UniProt E9BSI1); assay: Leishmania donovani Ubiquitin Activating Enzyme (LdE1); format: functional; settings: 30 µM
T1 sequence (whole entry): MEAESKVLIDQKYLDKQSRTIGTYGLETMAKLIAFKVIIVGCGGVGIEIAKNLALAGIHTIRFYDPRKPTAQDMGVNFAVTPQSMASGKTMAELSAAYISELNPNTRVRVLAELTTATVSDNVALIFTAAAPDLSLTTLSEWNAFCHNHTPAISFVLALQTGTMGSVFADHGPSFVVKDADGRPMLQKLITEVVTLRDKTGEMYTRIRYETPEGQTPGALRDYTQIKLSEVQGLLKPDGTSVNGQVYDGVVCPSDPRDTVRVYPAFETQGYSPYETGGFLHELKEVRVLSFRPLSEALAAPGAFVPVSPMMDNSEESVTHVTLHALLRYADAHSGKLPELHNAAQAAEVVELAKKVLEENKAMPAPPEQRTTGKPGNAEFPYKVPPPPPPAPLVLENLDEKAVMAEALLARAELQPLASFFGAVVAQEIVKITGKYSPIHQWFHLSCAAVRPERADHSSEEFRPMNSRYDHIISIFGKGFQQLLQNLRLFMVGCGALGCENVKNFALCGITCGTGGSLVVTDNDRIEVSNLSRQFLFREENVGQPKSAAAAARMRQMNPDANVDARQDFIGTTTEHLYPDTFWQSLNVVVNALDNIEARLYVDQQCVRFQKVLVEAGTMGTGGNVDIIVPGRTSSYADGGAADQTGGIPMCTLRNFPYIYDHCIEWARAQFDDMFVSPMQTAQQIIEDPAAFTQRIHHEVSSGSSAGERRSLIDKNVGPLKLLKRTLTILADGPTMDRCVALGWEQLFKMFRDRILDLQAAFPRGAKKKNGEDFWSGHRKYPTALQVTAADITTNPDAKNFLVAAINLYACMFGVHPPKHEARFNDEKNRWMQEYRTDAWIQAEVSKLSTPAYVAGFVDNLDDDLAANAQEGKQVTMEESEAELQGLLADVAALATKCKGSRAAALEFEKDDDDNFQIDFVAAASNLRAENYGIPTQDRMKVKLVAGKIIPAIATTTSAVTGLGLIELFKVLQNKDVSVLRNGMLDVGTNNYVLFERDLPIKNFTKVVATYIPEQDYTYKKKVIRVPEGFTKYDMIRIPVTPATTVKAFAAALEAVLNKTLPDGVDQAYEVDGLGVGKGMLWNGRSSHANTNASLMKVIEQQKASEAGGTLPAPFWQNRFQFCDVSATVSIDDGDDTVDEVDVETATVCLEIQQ

[3] = target: Sialic acid-binding Ig-like lectin 9 (Homo sapiens) (UniProt Q9Y336); assay: Hs-Siglec9 ALPHAscreen SOP 20170721; settings: 10 µM
Trypanosoma cruzi = assay: Trypanosoma cruzi phosphomannomutase and mannose-1-phosphate guanylyltransferase assay; format: functional; settings: 10 µM
[4] = target: T2, Arginase-2, mitochondrial (Homo sapiens) (UniProt P78540); assay: in vitro enzyme assay to detect the production of urea directly proportional to the activity of Arginase II; format: functional; settings: 33.3 µM; also: in the data most compounds retested in dose-response had high values
T2 sequence (whole entry): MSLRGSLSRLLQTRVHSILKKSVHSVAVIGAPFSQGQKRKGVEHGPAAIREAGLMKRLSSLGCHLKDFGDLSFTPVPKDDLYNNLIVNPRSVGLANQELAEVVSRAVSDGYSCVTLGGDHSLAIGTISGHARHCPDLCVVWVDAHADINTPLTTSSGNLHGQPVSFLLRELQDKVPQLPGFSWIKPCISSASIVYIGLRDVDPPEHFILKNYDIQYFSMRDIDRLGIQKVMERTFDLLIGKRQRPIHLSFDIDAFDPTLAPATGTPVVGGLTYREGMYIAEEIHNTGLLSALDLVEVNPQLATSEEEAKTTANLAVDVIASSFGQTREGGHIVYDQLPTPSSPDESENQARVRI

[5] = target: T3, Proteasome subunit beta (Trypanosoma cruzi) (UniProt O96673); assay: Trypanosoma cruzi proteasome chymotrypsin-like activity (TcProtChymo) assay.; also: in the data most compounds retested in dose-response had high values; format: functional; settings: 9.37 µM
T3 sequence (whole entry): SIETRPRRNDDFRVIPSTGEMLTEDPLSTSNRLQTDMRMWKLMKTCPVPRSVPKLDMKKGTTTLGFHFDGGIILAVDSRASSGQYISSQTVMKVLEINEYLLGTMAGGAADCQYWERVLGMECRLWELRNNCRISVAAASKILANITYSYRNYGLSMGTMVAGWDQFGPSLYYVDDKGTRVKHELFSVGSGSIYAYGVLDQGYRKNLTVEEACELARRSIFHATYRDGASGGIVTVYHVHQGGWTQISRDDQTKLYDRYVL

Homo sapiens = species: Homo sapiens; assay: To identify inhibition of the IFN signalling (Jak-Stat) pathway via expression of an eGFP reporter gene under the control of an IFN-stimulated response element (ISRE) containing MxA promoter.; format: functional; settings: 30 µM
[6] = target: T4, Tyrosyl-tRNA synthetase, putative (Trypanosoma cruzi (strain CL Brener)) (UniProt Q4DSP6); assay: Trypanosoma cruzi tyrosyl tRNA synthetase (TcYRS) _High Tyrosine SOP; format: functional; settings: 30 µM; also: in the data most compounds retested in dose-response had high values
T4 sequence (whole entry): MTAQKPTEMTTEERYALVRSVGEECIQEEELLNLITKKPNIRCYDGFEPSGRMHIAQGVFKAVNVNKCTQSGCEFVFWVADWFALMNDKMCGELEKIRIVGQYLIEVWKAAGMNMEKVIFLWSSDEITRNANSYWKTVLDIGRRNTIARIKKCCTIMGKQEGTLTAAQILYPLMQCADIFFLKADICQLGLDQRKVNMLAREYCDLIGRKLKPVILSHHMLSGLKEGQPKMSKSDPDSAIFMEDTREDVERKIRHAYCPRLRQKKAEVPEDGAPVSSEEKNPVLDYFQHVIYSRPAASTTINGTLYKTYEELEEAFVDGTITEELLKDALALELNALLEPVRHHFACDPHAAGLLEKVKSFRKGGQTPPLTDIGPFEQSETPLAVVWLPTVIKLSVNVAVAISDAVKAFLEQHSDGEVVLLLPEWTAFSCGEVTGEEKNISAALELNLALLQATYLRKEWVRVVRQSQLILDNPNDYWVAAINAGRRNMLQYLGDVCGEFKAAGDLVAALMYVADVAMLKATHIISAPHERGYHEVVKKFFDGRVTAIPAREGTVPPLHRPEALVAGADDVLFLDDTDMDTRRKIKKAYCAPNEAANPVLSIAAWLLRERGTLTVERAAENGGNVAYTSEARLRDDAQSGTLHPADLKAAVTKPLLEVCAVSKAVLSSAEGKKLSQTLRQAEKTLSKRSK

[7] = target: T4, Tyrosyl-tRNA synthetase, putative (Trypanosoma cruzi (strain CL Brener)); assay: Trypanosoma cruzi tyrosyl tRNA synthetase (TcYRS) SOP; format: functional; settings: 30 µM
[8] = target: Chromo domain-containing protein 1 (Saccharomyces cerevisiae (strain ATCC 204508 / S288c) (Baker's yeast)) (UniProt P32657); assay: ScCHD-1 Enzyme Inhibition Assay; format: functional; settings: 30 µM; also: in the data most compounds retested in dose-response had high values
Chain of Chromo domain-containing protein 1 (Saccharomyces cerevisiae (strain ATCC 204508 / S288c) (Baker's yeast)) (P32657 whole entry, the tested form may be a part): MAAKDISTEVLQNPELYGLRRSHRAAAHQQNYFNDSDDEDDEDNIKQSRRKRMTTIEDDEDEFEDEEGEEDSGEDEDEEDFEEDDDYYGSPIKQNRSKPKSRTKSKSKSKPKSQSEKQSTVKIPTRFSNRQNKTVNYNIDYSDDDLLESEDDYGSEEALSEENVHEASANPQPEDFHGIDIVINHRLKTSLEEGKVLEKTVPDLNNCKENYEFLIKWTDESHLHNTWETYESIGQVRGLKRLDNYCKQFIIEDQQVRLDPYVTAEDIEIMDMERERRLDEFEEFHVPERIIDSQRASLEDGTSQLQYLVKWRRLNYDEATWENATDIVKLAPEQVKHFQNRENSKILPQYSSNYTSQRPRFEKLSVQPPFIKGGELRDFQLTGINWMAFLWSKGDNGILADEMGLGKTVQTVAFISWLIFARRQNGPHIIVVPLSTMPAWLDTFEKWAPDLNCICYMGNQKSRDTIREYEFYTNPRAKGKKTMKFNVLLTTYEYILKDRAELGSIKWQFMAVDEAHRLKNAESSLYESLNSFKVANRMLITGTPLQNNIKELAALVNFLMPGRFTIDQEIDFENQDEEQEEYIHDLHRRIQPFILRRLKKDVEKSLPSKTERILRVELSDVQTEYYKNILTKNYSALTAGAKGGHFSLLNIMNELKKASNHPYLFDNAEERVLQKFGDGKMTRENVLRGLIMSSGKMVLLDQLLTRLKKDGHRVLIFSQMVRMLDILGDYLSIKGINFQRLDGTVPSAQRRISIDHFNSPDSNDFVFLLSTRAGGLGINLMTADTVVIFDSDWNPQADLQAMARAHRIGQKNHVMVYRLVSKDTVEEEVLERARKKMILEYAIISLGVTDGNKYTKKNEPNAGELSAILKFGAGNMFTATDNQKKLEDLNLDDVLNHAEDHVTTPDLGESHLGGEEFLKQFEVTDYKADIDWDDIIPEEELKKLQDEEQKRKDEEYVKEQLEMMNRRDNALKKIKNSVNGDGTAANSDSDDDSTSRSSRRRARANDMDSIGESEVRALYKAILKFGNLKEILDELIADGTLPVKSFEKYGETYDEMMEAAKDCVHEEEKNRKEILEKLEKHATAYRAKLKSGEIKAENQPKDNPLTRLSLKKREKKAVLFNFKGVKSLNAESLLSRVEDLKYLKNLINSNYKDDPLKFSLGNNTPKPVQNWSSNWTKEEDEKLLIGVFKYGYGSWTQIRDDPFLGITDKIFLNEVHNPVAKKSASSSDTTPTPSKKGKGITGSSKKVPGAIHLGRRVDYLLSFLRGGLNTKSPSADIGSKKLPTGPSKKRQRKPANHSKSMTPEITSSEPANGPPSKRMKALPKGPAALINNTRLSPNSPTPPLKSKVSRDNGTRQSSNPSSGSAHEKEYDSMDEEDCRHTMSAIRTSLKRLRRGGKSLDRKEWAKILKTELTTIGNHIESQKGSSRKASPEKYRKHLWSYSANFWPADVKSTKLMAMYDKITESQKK

Chain of Protein translocase subunit SecA (Escherichia coli (strain K12)) (P10408 whole entry): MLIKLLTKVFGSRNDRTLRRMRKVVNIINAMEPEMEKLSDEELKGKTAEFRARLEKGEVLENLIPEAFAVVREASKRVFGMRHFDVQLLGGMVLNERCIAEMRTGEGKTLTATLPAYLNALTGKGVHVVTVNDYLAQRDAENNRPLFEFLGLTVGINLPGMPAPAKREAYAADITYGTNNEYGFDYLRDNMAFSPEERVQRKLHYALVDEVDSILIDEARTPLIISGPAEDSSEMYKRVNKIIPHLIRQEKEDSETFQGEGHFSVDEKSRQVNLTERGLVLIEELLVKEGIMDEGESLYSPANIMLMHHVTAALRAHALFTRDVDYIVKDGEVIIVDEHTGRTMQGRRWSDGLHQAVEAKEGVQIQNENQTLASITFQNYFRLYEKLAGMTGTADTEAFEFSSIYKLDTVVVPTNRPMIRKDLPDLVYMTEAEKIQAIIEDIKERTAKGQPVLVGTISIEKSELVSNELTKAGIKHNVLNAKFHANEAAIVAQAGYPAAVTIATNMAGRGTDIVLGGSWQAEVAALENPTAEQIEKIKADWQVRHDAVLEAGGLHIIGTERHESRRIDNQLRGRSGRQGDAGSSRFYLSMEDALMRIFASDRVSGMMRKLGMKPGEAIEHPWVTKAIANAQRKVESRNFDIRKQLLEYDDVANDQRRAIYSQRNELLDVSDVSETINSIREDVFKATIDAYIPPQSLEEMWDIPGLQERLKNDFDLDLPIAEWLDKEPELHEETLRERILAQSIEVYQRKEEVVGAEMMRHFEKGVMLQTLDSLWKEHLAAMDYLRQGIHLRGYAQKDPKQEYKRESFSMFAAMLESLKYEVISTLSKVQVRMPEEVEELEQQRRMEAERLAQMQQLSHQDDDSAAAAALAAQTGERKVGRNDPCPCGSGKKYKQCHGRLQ
Chain of Sialic acid-binding Ig-like lectin 9 (Homo sapiens) (Q9Y336 whole entry): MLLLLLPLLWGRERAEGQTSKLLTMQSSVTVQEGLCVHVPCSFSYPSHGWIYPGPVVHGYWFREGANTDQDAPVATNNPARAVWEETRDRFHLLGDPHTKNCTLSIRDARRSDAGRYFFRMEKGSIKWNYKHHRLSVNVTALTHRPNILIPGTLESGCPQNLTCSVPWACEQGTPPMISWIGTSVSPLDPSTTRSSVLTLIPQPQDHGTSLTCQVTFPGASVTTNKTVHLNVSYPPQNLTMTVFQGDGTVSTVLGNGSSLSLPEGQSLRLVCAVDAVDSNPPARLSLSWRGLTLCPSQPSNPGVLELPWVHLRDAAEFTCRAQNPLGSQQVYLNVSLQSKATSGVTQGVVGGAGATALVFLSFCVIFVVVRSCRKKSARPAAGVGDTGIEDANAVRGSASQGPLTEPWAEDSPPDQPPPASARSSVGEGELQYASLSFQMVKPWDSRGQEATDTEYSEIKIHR

SMILES | Percent Effect [1] [%] | Percent Effect [2] [%] | Percent Effect [3] [%] | Percent Effect (Trypanosoma cruzi) [%] | Percent Effect [4] [%] | Percent Effect [5] [%] | Percent Effect (Homo sapiens) [%] | Percent Effect [6] [%] | Percent Effect [7] [%] | Percent Effect [8] [%]
Cc1ccc(CC(=O)N2CCc3nnc(N(C)C)cc3C2)cn1 | 0.88 | 20.5 | -4.67 | -0.469 | 2.05 | 13.6 | 16.2 | 6.22 | 10.8 | -4.95
Cc1ccc(C#N)cc1NC(=O)NC1CCCN(c2ncccn2)C1 (stereo not given) | -5.74 | 15.6 | 3.91 | -2.98 | 1.02 | -1.4 | 20.9 | 3.92 | 18.8 | -8.47
Cc1nc(CNC(=O)NCC(O)c2ccc(F)cc2F)cs1 (stereo not given) | 0.239 | 13.3 | -2.61 | -4.62 | 2.22 | 9.75 | -4.09 | 8.95 | 15.4 | -9.8
OC(CNCCn1cccn1)c1ccc2c(c1)OCCO2 (stereo not given) | -5.4 | 13.3 | 10.3 | 1 | 0 | 4.83 | -2.77 | 4.74 | 10.3 | -13.4
CN1[C@H](Cn2cccn2)C[C@@H]2CN(C(=O)Cc3cccs3)CC[C@@H]21 | -4.49 | 11.7 | -0.662 | -3.56 | -1.83 | 9.53 | 18.5 | 6.76 | 0 | -10.4
CCn1cc(NC(=O)CCc2ccc3c(c2)OCCCO3)cn1 | -5.48 | 15.6 | 6.08 | 4.85 | -6.35 | 2.28 | 0.692 | 6.86 | 23.5 | -12.8
Cc1ccc(C(=O)N2CCN(Cc3ccsc3)CC2)n1C | -2.67 | 5.33 | 2.26 | -1.61 | 0.887 | 5.34 | -8.24 | 5.79 | 7.69 | -6.68
Cc1ccc(NC(=O)C2CSCN2C(=O)c2cnccn2)c(C)c1 (stereo not given) | -4.93 | 7.69 | -2.1 | -4.6 | 6.15 | 1.11 | 26.2 | 3.35 | 10.8 | -1.89
CC(Nc1cccc(CN2CCOC2=O)c1)C(=O)N1CCNC1=O (stereo not given) | -10.4 | 7.69 | 2.33 | -5.16 | -2.46 | 2.3 | 28.2 | 2.39 | 8.43 | -2.72
CC(=O)NC1CCCN(C(=O)NCc2cccnc2N(C)C)C1 (stereo not given) | -1.76 | 16 | 3.66 | 0.402 | 6.65 | 11.4 | 11.5 | 8.95 | 15.4 | -11.3
CCC1CN(C(=O)NCCOc2ccc3c(c2)OCO3)CCO1 (stereo not given) | 1.77 | 18.2 | -3.28 | -3.36 | 5.53 | 15.4 | 1.58 | 4.9 | 16.5 | -6.67
CCOc1ncccc1C(=O)N1CCCC1c1c(C)nn(C)c1OC (stereo not given) | 1.2 | 0 | 10.2 | 1.68 | -2.25 | -2.81 | -1.22 | 4.9 | 11.8 | -4.83
